# Experimental data as given in PubChem BioAssay (NCATS).
# Records with an inconclusive call do not appear. A call without a number means that no potency is given here. Activity calls are given as the source filed them. Calls come from the whole dose curve; as a rule, active = well fitted cell-killing curve with a large enough effect; inconclusive = small, poorly fitted or top-dose-only effect, or effect the other way; inactive = no such curve, though single readings can be large or run the other way.
# Test: Quantitative High-Throughput drug screen in 47 multiple myeloma cell lines against the NCATS MIPE library collection: OCIMY5_PLB cell viability assay (AID 1918988); note: nearly all actives have a fitted effect of over 65% in size
# Conditions: OCI-MY5 myeloma viability, ATP luminescence, 48 h; series mostly up to 45.8 µM
# How it was run: (§1)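 Cells were exposed to library compounds for 48 hours, after which ATP was measured by CellTiter-Glo. Signal was taken as median relative luminescence units.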
# Potency is the fitted concentration of half-maximal effect.
row,Compound,Potency
1,COc1cnc(NS(=O)(=O)c2ccc(N)cc2)nc1,inactive
2,CCOc1cc(N)c(Cl)cc1C(=O)NCC1CN(Cc2ccc(F)cc2)CCO1 (centres undefined),inactive
3,NC(N)=NC(N)=NCCc1ccccc1,13.2 µM (active)
4,Cc1ccnc2c1NC(=O)c1cccnc1N2C1CC1,inactive
5,Cn1c(=O)c2c(ncn2CC(O)CO)n(C)c1=O (centres undefined),inactive
6,CC(C)(Sc1cc(C(C)(C)C)c(O)c(C(C)(C)C)c1)Sc1cc(C(C)(C)C)c(O)c(C(C)(C)C)c1,inactive
7,CCN(C)C(=O)Oc1cccc([C@H](C)N(C)C)c1,inactive
8,COc1c(N2CCNC(C)C2)c(F)cc2c(=O)c(C(=O)O)cn(C3CC3)c12 (centres undefined),inactive

# Test: Quantitative High-Throughput drug screen in 47 multiple myeloma cell lines against the NCATS MIPE library collection: OPM1_PLB cell viability assay (AID 1918989); note: nearly all actives have a fitted effect of over 40% in size
# Conditions: CellTiter-Glo, 48 h; series mostly up to 45.8 µM
# How it was run: as §1
row,Compound,Potency
1,CC(C)(C#N)c1cc(Cn2cncn2)cc(C(C)(C)C#N)c1,inactive
2,COc1ccc2c(c1)c(CC(=O)OCC(=O)O)c(C)n2C(=O)c1ccc(Cl)cc1,inactive
3,Cc1ncc([N+](=O)[O-])n1CCO,inactive
4,COc1ncnc(NS(=O)(=O)c2ccc(N)cc2)c1OC,inactive
5,O=P(O)(O)C(O)(Cc1cccnc1)P(=O)(O)O,inactive
6,COc1ccccc1OCC(O)COC(N)=O (centres undefined),inactive
7,O=C(O)c1cc(=O)[nH]c(=O)[nH]1,inactive
8,Cc1onc(-c2ccccc2Cl)c1C(=O)N[C@@H]1C(=O)N2[C@@H]1SC(C)(C)[C@@H]2C(=O)O,inactive
9,CCN[C@H]1C[C@H](C)S(=O)(=O)c2sc(S(N)(=O)=O)cc21,inactive
10,COc1cc2ncnc(Nc3cccc(Cl)c3)c2cc1OC,20.9 µM (active)
11,Cc1noc(NS(=O)(=O)c2ccc(N)cc2)c1C,inactive
